Screen size: about 290,000 compounds; about 3,500 (1.2%) were called active. The sample holds actives, similar compounds and a random draw of the others, so the mix is not that of the screen. Unmarked numbers belong to inactive results.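 The calls were made as follows: active = inhibition above the campaign mean inhibition over all tested compounds plus 3 SD (cut at about 28% in these data); inactive = the rest.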
System: M18 aspartyl aminopeptidase (Plasmodium falciparum 3D7)
Test: PfM18AAP inhibitors, malaria aminopeptidase, primary screen, biochemical, QFRET, recombinant enzyme (AID 1822);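 also: 0% = plate median of test compound wells and 100% = 2 mM ZnCl2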
Conditions: H-Glu-NHMec fluorogenic cleavage, at 7.35 µM, active compounds read high

| SMILES | inhibition |
| --- | --- |
| OCCNc1nc2ccccc2n1-c1ncnc2sc3c(c12)CCC3 | -6.82% |
| CCOc1ccc(/C=N/Nc2nncc(-c3ccccc3)n2)cc1OC | 8.38% |
| O=C(NCCS(=O)(=O)N1CCN(c2ccccc2F)CC1)c1ccc(Br)o1 | 0.95% |
| O=C(CN1CCOC1=O)N1CCCC(Nc2ccc(F)c(F)c2)C1 (centres undefined) | -0.1% |
| c1cnc(N2CCN(c3ccc4ccccc4n3)CC2)nc1 | -7.11% |
| COc1ccc2nc(Nc3nc(-c4ccncc4)cs3)sc2c1 | -1.76% |
| O=C(CN1CCN(c2ccc(O)cc2)CC1)Nc1cc(S(=O)(=O)N2CCOCC2)ccc1Cl | 30.2% (active) |
| Cn1c(=O)[nH]c(=O)c2c1[nH]c(=S)n2Cc1ccccc1 | 51.6% (active) |
| COc1cc(NC(=S)N2CCCC(C)C2)cc(OC)c1OC (centres undefined) | 16.2% |
| O=S1(=O)CCOC[C@H](CC2CCCCC2)N1Cc1ccc(F)cc1 | -13.1% |
| COc1ccc(OCC(=O)Nc2nnc(-c3ccco3)s2)cc1 | 29.5% (active) |
| CCOC(=O)c1cccc(NS(=O)(=O)c2c(C(=O)N3CCCCCC3)c(C)n(C)c2C)c1 | 0.1% |
| CCn1c(CSCc2c(Cl)cccc2Cl)n[nH]c1=S | 14.7% |
| COc1ccc(OC)c2sc(NC(=O)C3COc4ccccc4O3)nc12 (centres undefined) | -7.49% |
| CCC(C)C(NC(=O)C1CCC(=O)N1C(=O)OCc1ccccc1)C(=O)NC(C(=O)N1CCCC1C(N)=O)C(C)CC (centres undefined) | 1.63% |
| CC1CCN(S(=O)(=O)c2ccc3[nH]c(=O)ccc3c2)CC1 | -0.17% |
| O=C(Nc1ccccc1)/C(=C\c1ccco1)NC(=O)c1ccco1 | 8.12% |
| Oc1c(Br)cccc1/C=N/Nc1c(F)c(F)c(F)c(F)c1F | -1.11% |
| Cc1[nH]c(C)c(S(=O)(=O)N2CCN(c3cccc(C(F)(F)F)c3)CC2)c1C(=O)N1CCCCC1 | 3.83% |
| COc1ccc(/C=C(\C#N)C(=O)ONC2=NCCCCC2)cc1 | 3.59% |

| SMILES | inhibition |
| --- | --- |
| COc1cccc(C(=O)NNS(=O)(=O)c2ccc(F)cc2)c1 | 10.3% |
| N=c1c2c3c(sc2ncn1N)CCCC3 | 2.91% |
| O=c1c(/C=N/O)coc2ccc(Cl)cc12 | 8.13% |
| O=C(NC(=S)Nc1ccc(S(=O)(=O)N2CCOCC2)cc1)c1ccccc1[N+](=O)[O-] | 2.44% |
| COc1ccc(OC)c(/C=N/NC(=O)CSc2nnc(C)n2-c2ccccc2)c1 | -0.06% |
| C/C(=N\NC(=O)c1ccccc1F)c1ccccn1 | -8.33% |
| CCCC(C)NC(=O)C1CCN(C(=O)C2CC(=O)N(c3ccc(C)cc3)C2)CC1 (centres undefined) | -1.18% |
| O=C1c2ccccc2C(=O)N1CCOc1ccc(F)cc1 | -6.45% |
| Cc1cc(NC(=O)CSc2nc(=O)cc(N)n2-c2ccc(F)cc2)no1 | 2.27% |
| CCC(C)(C)NC(=O)C1c2ccccc2Oc2ccccc21 | 0.98% |
| COc1cc(CN2CCN(Cc3ccc(C)cc3)CC2)c([N+](=O)[O-])cc1OC | 29.9% (active) |
| COc1ccc(Nc2cc(Sc3ccc(OC)cc3)ncn2)cc1 | 2.95% |
| Cc1c(Cl)cccc1NC(=O)[C@@]1(CC(=O)O)CC(/C=C/c2ccccc2)=NO1 | -3.65% |
| N=c1c2c3c(sc2ncn1N)CCCCC3 | -3.67% |
| COc1ccc(N/C=C(\C2OC(=O)c3ccccc32)[N+](=O)[O-])cc1 (centres undefined) | 38.8% (active) |
| COc1cc(SC)ccc1C(=O)N(Cc1ccccc1)c1ccccc1 | 0.45% |
| C[C@H](C(=O)CC(=O)OC(C)(C)C)[C@H](O)c1ccc(C(F)(F)F)cc1 | 2.4% |
| COc1ccc(-c2csc(Cc3nc(O)cs3)n2)cc1 | 8.2% |
| Cc1cc(C)nc(N/N=C/c2c(C)oc3ccccc23)n1 | -6.94% |
| CC1CCC2(CC1)NC(=O)N(Cc1nnc(-c3cccs3)o1)C2=O (centres undefined) | -3.12% |

| SMILES | inhibition |
| --- | --- |
| Cc1ccc(S(=O)(=O)N2CCCC(C(=O)N3CCN(C)CC3)C2)cc1 (centres undefined) | -0.92% |
| COc1ccc(C(=O)NNC(=O)c2cnccn2)cc1[N+](=O)[O-] | 28.7% (active) |
| COc1ccc(CNC(=O)C2CCN(C(=O)c3ccco3)CC2)cc1 | 2.47% |
| O=S(=O)(c1ccc(-c2ccno2)s1)N1CCCCC1 | 11% |
| COc1ccccc1-c1nnc(SCC(=O)Nc2cc(C)on2)o1 | 39.2% (active) |
| CCC(C)NC(=O)C1c2ccccc2Oc2ccccc21 (centres undefined) | -7.47% |
| COC(=O)c1ccccc1Sc1c(/C=N/OCc2ccc(Cl)cc2)c(C(F)(F)F)nn1C | 2.22% |
| Cc1cccc(C(=O)NC(=S)N(C)C2CCCCC2)c1 | 7.02% |
| O=C(CN1CCN(c2cccc(Cl)c2)CC1)Nc1ccc(S(=O)(=O)N2CCOCC2)cc1 | -3.74% |
| O=C(COc1ccc([N+](=O)[O-])cc1Cl)Nn1cnnc1 | 33% (active) |
| O=S(=O)(NC1CC1)c1ccc(F)c(F)c1 | -0.16% |
| CCOC(=O)NNc1cc(C(F)(F)F)ccn1 | 49.5% (active) |
| O=C(CN1CCN(c2ccc(F)cc2)CC1)Nc1ccccc1 | -7.36% |
| CCc1cccc(C)c1NC(=O)CSc1nnc(-c2ccco2)n1N | 3.63% |
| Cc1ccc(Cn2c(SCC(=O)N/N=C/c3ccccc3OCC(=O)O)nc3ccccc32)cc1 | 5.43% |
| CN(C(=O)CC1C(=O)NCCN1Cc1ccc(F)cc1Cl)C1CCCCC1 (centres undefined) | -5.56% |
| CSC(=S)N/N=C/c1c[nH]c2ccccc12 | 9.14% |
| O=C(Nc1cccc([N+](=O)[O-])c1)Nn1cnnc1 | 77.4% (active) |
| CN(C)S(=O)(=O)c1cccc(NC(=S)NCc2ccc3c(c2)OCO3)c1 | -10.4% |
